Screening results deposited in PubChem BioAssay by National Center for Advancing Translational Sciences (NCATS).
Sampled rows, rich in hits. Any-hit rate of the full collection: about 19%.
TDP1 cell CPT: DT40-hTDP1 cell growth loss with CPT | Potency, µM (highest dose often 46.2 µM), without a hit: at the highest dose activity change, negative = growth inhibition, usual class: inhibitors | chicken DT40 Tdp1-/-;hTDP1 cells + 20 nM CPT, ATP luminescence, 48 h | 12% of 420,000 active; note: potency is the fitted concentration of half-maximal effect; % is set by controls: 0 for no effect and ±100 for the full control effect; nearly all actives have a fitted effect of over 55% in size
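Chicken DT40 Tdp1-/- cells stably complemented with human TDP1 were seeded at 400 cells/well in medium containing 20 nM camptothecin, exposed to pin-transferred compounds, and grown at 37 °C for at least 48 hr. Viability was read as ATP luminescence.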
MCF10A rerep: inducers of DNA re-replication in MCF 10A breast cells; MCF 10A DNA re-replication, Hoechst nuclear intensity, 48 h; Potency, µM (series often up to 46.1 µM), inactives show at the top dose activity, positive = re-replication, most hits filed as activators; 2.9% of 350,000 active; AID 624296; note: potency is the fitted concentration of half-maximal effect; % of control where 0% means no effect; nearly all actives have a fitted effect of over 50% in size
IL-1B inflam inh: inhibitors of inflammasome signaling (IL-1 beta secretion) | THP-1 LPS/ATP IL-1B secretion, AlphaLISA, 16 h; hits give low values | activity change, % at 57.5 µM | 4.7% of 360,000 active; in the data active = activity change below about -50%; inconclusive = mostly about -30% to -49%; note: % is set by controls: 0 for no effect and ±100 for the full control effect
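THP-1 cells pretreated 1 hr with compounds (up to 57.5 uM final), then stimulated with LPS (250 ng/mL final) plus ATP (1.25 mM final); secreted IL-1B measured by AlphaLISA after 16 hr, decreased signal indicating inhibition.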
DT40 TDP1 no CPT: qHTS for Inhibitors of human tyrosyl-DNA phosphodiesterase 1 (TDP1): qHTS in cells in absence of CPT | DT40 Tdp1-/- hTDP1 cells, no CPT, ATP luminescence, 48 h | 15% of 420,000 active | Potency, µM (titrated, usually from 46.2 µM), inactives show at the highest dose activity change, negative = growth inhibition, usual class: inhibitors; note: potency is the fitted concentration of half-maximal effect; % is set by controls: 0 for no effect and ±100 for the full control effect; nearly all actives have a fitted effect of over 55% in size
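Readout: luminescence from CellTiter-Glo after 30 min in the dark at RT. Cells: DT40 Tdp1-/- with stable hTDP1, 400/well. Exposure: compounds alone, ≥48 hr, 37 °C.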
BCR signal inh: blocks chronic active B-cell receptor signaling | ABC-DLBCL IkBa-CBG/CBR reporter, luminescence ratio, 4 h | Potency, µM (highest dose often 46.1 µM), inactives show at the highest dose activity change, negative = inhibition, hits mostly inhibitors | 0.05% of 340,000 active | AID 493014; active = well fitted inhibition curve with a large enough effect in the signal ratio, with a control signal flat, not every such curve was filed as active; inconclusive = small, poorly fitted or top-dose-only effect, or effect the other way, or a change in a side signal; the % refers to the signal ratio;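 note: potency is the fitted concentration of half-maximal effect; plate controls were basal doxycycline-induced cells for no effect and cells given 10 µM MG132 for full effect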
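Cell line TMD8 (human ABC DLBCL), stably expressing tet-inducible CBG68-IkBa fusion and CBR; IMDM/0.5% FBS; cpd up to 46 uM; dox induction, 4 h, 37C/5% CO2; dual luminescence; green/red ratio; MG132 control.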
SW480 rereplic: DNA re-replication induction in SW480 cells; SW480 DNA re-replication, Hoechst DNA content imaging, 48 h; Potency, µM (series often up to 46.1 µM), without a hit: top-dose re-replication activation, usual class: activators; 1.8% of 340,000 active; note: potency is the fitted concentration of half-maximal effect; % of control where 0% means no effect; nearly all actives have a fitted effect of over 55% in size
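Image-based DNA-content assay: after two days of treatment, nuclei were labelled with the DNA dye Hoechst and imaged, and hits were compounds raising the count of nuclei showing high fluorescence intensity.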
Numbers without * were called inactive; ? = inconclusive; / = not tested or not shown; ! = not confirmed by another sample; [ ] = remark or other dose. Unless noted, calls come from the whole dose curve; as a rule, active = well fitted curve in the direction sought with a large enough effect; inconclusive = small, poorly fitted or top-dose-only effect, or another doubt; inactive = no such curve, though single readings can be large; an effect the other way counts as inactive or inconclusive.

SMILES	TDP1 cell CPT	MCF10A rerep	IL-1B inflam inh	DT40 TDP1 no CPT	BCR signal inh	SW480 rereplic
O=S(=O)(c1cnc(Cl)c(Cl)c1)N1CCN(c2ncccn2)CC1	-22.4%	-13.3%	13.7	3.2%	-0.1%	-55.1%
CC(C)C(NCC(=O)Nc1ccccc1C(=O)NC1CC1)c1ccccc1 (stereo not given)	16.4µM*	12.0%	13.0	?	0.2%	-6.2%
CC(=O)Nc1ccc(Sc2ncccc2C(=O)Nc2ccc(OC(F)(F)F)cc2)cn1	6.51µM*	-5.7%	16.8	5.17µM*	?	-2.5%
CCc1sc(C(=O)NCCCn2ccnc2)cc1Br	-2.2%	4.6%	14.7	9.7%	0.9%	-46.4%
O=C1OCCN1C(=O)[C@H]1[C@H](c2ccc([N+](=O)[O-])cc2)C(c2ccc(F)cc2)=NN1c1ccccc1	?	-10.1%	-51.0*	-24.2%	10.1%	7.6%
Cc1ccc(Cn2cnc3c(oc4ccccc43)c2=O)cc1	-3.9%	/	/	-21.4%	/	/
CCOC(=O)c1ccc(-n2c(C)nc3c(cnn3-c3ccc(Cl)cc3)c2=O)cc1	8.2µM*!	14.0%	38.2	5.8µM*!	-3.9%	1.3%
C=C1CCC[C@]2(C)C[C@H]3OC(=O)C(CNCCN(C)C)[C@H]3CC12 (stereo not given in full)	?	12.8%	0.0	?	?	?
COc1ccc(-c2cc(C3CC3)nc(SCC(=O)c3cccs3)c2C#N)cc1	?	?	3.8	11.6µM*	1.1%	?
O=C(c1cc2sccc2n1Cc1ccc(F)cc1)N1CCCc2ccccc21	?	18.7%	?	23.1µM*	0.7%	20.2%
CCOC(=O)c1c(-c2ccc(F)cc2)csc1NC(=O)CN1C(=O)NC2(CCCCC2C)C1=O (stereo not given)	20.6µM*	?	14.7	?	3.3%	?
Cc1c(O)c2c(c(C(=O)/C=C/c3ccccc3)c1O)OC(C)(C)C=C2	?	/	/	11.2µM*	/	/
CCOc1ccccc1CNC(=O)CCc1cn(CC)c2ccccc12	?	4.6%	13.7	?	?	-0.1%
CCCOc1ccc(-c2cc(C(F)(F)F)c(C#N)c(SCC(=O)O)n2)cc1	-0.6%	?	-71.0*	-6.3%	5.8%	-0.8%
O=C(NCCN1Cc2ccccc2OC(c2ccccc2F)C1)c1cncs1 (stereo not given)	-2.4%[9.04 µM]	/	/	?	/	/
CCOc1cc(C2c3c(oc4cc(C)c(Cl)cc4c3=O)C(=O)N2Cc2ccco2)ccc1O (stereo not given)	18.4µM*	?	10.3	16.4µM*	-6.0%	5.4%
Cc1nn(-c2ccccc2)c(OC(=O)c2ccccc2F)c1S(=O)(=O)c1ccccc1	0.1%	/	/	-6.2%	/	/
Clc1ccc(-[n+]2c(-c3cccc(Br)c3)[nH]c3nc4ccccc4nc32)cc1	?	-6.0%	/	25.9µM*	16.2%	0.4%
CCOc1ccc2nc(NC(=O)c3ccco3)sc2c1	?	-10.5%	-21.6	?	?	6.8%
CCC(=O)Nc1ccc2nc(SCc3ccccc3)sc2c1	?	/	/	13µM*	/	/
COc1ccc(CCNCC(O)COc2cccc(Br)c2)cc1OC (stereo not given)	?	7.6%	-61.2*	?	?	1.9%
COc1cccc(CN(C)C(=O)c2ccc3c(=O)n4c(nc3c2)CCC4)c1OC	9.6%	11.1%	-3.1	3.0%	-5.6%	-0.5%
CC1CCCCN1CCCNC(=O)CN1C(=O)c2cccnc2Oc2ccccc21 (stereo not given)	-11.3%	-1.7%	-15.1	27.2%	-0.6%	-8.8%
CC1CCN(C(=O)CSc2nc(C(C)C)nc3c2c(=O)n(C)c(=O)n3C)CC1	16.4µM*	3.3%	-14.9	18.4µM*	-0.2%	2.4%
COC(=O)c1ccccc1NC(=O)Nc1cccc(C)n1	-21.4%	-9.8%	2.2	12.4%	2.7%	25.1%
SMILES	TDP1 cell CPT	MCF10A rerep	IL-1B inflam inh	DT40 TDP1 no CPT	BCR signal inh	SW480 rereplic
O=C(NCc1ccccn1)c1cc(-c2ccc(-c3ccccc3)cc2)nc2ccccc12	16.4µM*	?	-0.6	8.2µM*	-2.9%	-131.5%
O=C(NC1CCSc2ccccc21)c1ccc(F)c(S(=O)(=O)N2CCOCC2)c1 (stereo not given)	-32.4%	-0.9%	5.8	-28.4%	?	?
CCOC(=O)CSc1nc2c(sc(=S)n2-c2ccccc2OC)c(=O)n1Cc1ccco1	-15.2%	4.4%	9.9	-0.8%	6.1%	6.5%
O=C(COC(=O)CC1CC2CCC1C2)Nc1cccc(S(=O)(=O)NC2=NCCCCC2)c1 (stereo not given)	?	0.1%	-5.5	29.1µM*	-23.2%	-8.8%
Cc1cccc(C(=O)Nc2ccc(O)cc2)c1	-21.2%	4.7%	-21.2	?	4.0%	-2.6%
O=C(CSCC(=O)Nc1nc(-c2ccc3c(c2)OCO3)cs1)Nc1nccs1	11.6µM*	2.8%	-14.5	25.9µM*	0.0%	-2.5%
COc1cc(C(=O)N=c2sc3c(C)ccc(OC)c3n2C)cc(OC)c1OC	14.6µM*	13.9%	42.9	5.17µM*	3.7%	-4.0%
Cc1cc(C)cc(C(=O)Nn2cnnc2)c1	8.1%	?	15.1	-2.3%	2.4%	-13.9%[9.22 µM]
c1ccc(Cn2c(Sc3nnnn3-c3ccccc3)nnc2-c2ccccc2)cc1	?	-5.1%	-59.3*	?	1.8%	3.4%
CC(C)OC(=O)c1c(NC(=O)c2ccco2)sc2c1CCCCC2	-0.2%	16.4µM*	-12.8	?	?	-5.6%
O=C(C1CCN(S(=O)(=O)c2cccc3nsnc23)CC1)N1CCCCC1	-18.6%	3.4%	-5.7	15.2%	-4.9%	-1.5%
CCOc1ccc(CCN2C(=O)C(=O)N([C@@H](Cc3ccccc3)CN3CCC[C@H]3CN3C(=O)C(=O)NC[C@@H]3Cc3ccccc3)C[C@@H]2Cc2ccccc2)cc1	?	/	?	23.1µM*	/	/
COc1ccc(N2CCN(C(=O)CN3CCN(c4nc(-c5ccc(F)cc5)cs4)CC3)CC2)cc1	5.8µM*	?	-52.2*	7.31µM*	-0.2%	?
Cc1ccc(NC(=O)CSc2ncc3c(n2)-c2ccc(Cl)cc2N(C)S3(=O)=O)cc1F	23.1µM*	/	/	?	/	/
